Test results from PubChem BioAssay (NCATS).
Inconclusive results are not listed. Where a call stands in place of a potency, no number is given. Activity calls are given as the source filed them. The call rests on the fitted dose curve; in most records, active means well fitted inhibition curve with a large enough effect; inconclusive means small, poorly fitted or top-dose-only effect; inactive means no such curve, though single readings can be large or run the other way.

Each molecule was assayed against N-terminal Xaa-Pro-Lys N-methyltransferase 1 (Homo sapiens) (UniProt Q9BV86) (assay: qHTS Assay for Inhibitors of N-terminal methyltransferase 1 (NTMT1): LOPAC validation of the NTMT1 SAHH-coupled ThioGlo3 Assay (AID 1347143;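 further: SAH from peptide methylation measured as thiol fluorescence via SAHH coupling and ThioGlo3; nearly all actives have a fitted effect of over 70% in size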)). Settings: recombinant NTMT1, SAHH-coupled ThioGlo3 fluorescence; series mostly up to 114 µM.
Method in brief: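 Recombinant human NTMT1 (125nM) was pre-incubated 1 min at room temperature with compounds over a concentration range, then a mix of 100uM SAM, 10uM SAHH and 15uM ThioGlo3 (concentrations in added reagent) was added. ThioGlo3 fluorescence (ex 340/em 450nm) after 30 min was normalized to the initial reading.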

Sequence of N-terminal Xaa-Pro-Lys N-methyltransferase 1 (Homo sapiens) (Q9BV86 whole entry, looked up): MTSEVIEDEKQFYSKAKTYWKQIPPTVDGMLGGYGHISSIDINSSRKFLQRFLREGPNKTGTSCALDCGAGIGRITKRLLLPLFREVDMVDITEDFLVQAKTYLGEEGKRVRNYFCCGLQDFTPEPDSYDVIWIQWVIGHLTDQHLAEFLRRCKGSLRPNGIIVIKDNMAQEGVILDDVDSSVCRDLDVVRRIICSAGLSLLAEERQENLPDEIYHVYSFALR

Row | SMILES | Potency
1 | CN1CC(O)C(O)C(O)C1CO (stereo unspecified) | inactive
2 | O=c1[nH]c2cc(Cl)ccc2c(O)c1-c1ccc(Oc2ccccc2)cc1 | inactive
3 | [N-]=[N+]=Nc1ccc(C(=O)CSC[C@H](NC(=O)CC[C@H](N)C(=O)O)C(=O)NCC(=O)O)cc1 | inactive
4 | NC(N)=NC(N)=Nc1ccccc1 | inactive
5 | Nc1ncnc2c1nc(Sc1ccc(Cl)cc1)n2[C@H]1OC2COP(=O)(O)O[C@@H]2C1O (stereo partly specified) | inactive
6 | c1ccc(C2CN3CCSC3=N2)cc1 (stereo unspecified) | inactive
7 | N[C@H](C(=O)O)[C@H]1C[C@@H]1C(=O)O | inactive
8 | Nc1ncnc2c1ncn2C1CCCO1 (stereo unspecified) | inactive
9 | CSC(N)=NCCC[C@H](N)C(=O)O | inactive

The molecules below were run on Zika virus NS2B-NS3 protease (unlinked) (assay: Optimization of GU AMC qHTS for Zika virus inhibitors: Unlinked NS2B-NS3 protease assay (AID 1347151; further: nearly all actives have a fitted effect of over 80% in size; further: potency means the concentration at half of the fitted maximal effect)). Settings: recombinant ZIKV NS2B-NS3 protease, fluorogenic AMC substrate; series mostly up to 52.5 µM.
Method in brief: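 Unlinked protease (25 nM final); buffer 10 mM Tris-HCl pH 8.0 + 0.01% Tween 20; AMC substrate; 15 min RT, dark; Δfluorescence normalized to no-inhibitor/no-enzyme controls; 4-parameter Hill fit.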

Row | SMILES | Potency
10 | O=C(O)C1=CCCNC1 | inactive
11 | CC(C)C[C@H](NC(=O)[C@H](O)[C@H](N)Cc1ccccc1)C(=O)O | inactive
12 | Cc1nc2n(c(=O)c1CCN1CCC(c3noc4cc(F)ccc34)CC1)CCCC2O (stereo unspecified) | inactive
13 | CC1CNCCN1S(=O)(=O)c1cccc2cnccc12 (stereo unspecified) | inactive
14 | O=C(O)C1CCNCC1 | inactive
15 | NCCCCN | inactive
16 | NC1(C(=O)O)CC1 | inactive
17 | CN1CC(O)C(O)C(O)C1CO (stereo unspecified) | inactive
18 | CCCCCCCCCC(=O)NC(CN1CCOCC1)[C@H](O)c1ccccc1 (stereo partly specified) | inactive
19 | CCCCCCN(CCCCCC)C(=O)Cc1c(-c2ccc(F)cc2)[nH]c2ccccc12 | 21.2 µM (active)
20 | Cc1cccc(C(=O)NCN2CCN(c3ccccc3C#N)CC2)c1 | 26.7 µM (active)
21 | O=c1[nH]c2ccccc2c2ccccc12 | 26.7 µM (active)
22 | Cc1cc(Cn2cnc3c2C[C@@H](C(=O)O)N(C(=O)C(c2ccccc2)c2ccccc2)C3)ccc1N | inactive
23 | NCCCNCCCCNCCCN | inactive
24 | CC(C)[C@@H]1CC[C@@H](C)C[C@@H]1P(=O)(c1ccccc1)c1ccccc1 | inactive
25 | CCN(CC)CCOC(=O)c1cc(Cl)c(N)cc1OC | inactive
26 | [N-]=[N+]=Nc1ccc(C(=O)CSC[C@H](NC(=O)CC[C@H](N)C(=O)O)C(=O)NCC(=O)O)cc1 | 7.52 µM (active)
27 | Cc1ccccc1/C=C/C1=NCCN1 | inactive
28 | NC(N)=NC(N)=Nc1ccccc1 | inactive

Row | SMILES | Potency
29 | Cn1c(=O)c2c(nc(/C=C/c3cccc(Cl)c3)n2C)n(C)c1=O | 11.9 µM (active)
30 | Nc1ncnc2c1nc(Sc1ccc(Cl)cc1)n2[C@H]1OC2COP(=O)(O)O[C@@H]2C1O (stereo partly specified) | inactive
31 | N[C@@H](Cc1ccc(O)c(I)c1)C(=O)O | inactive
32 | CC(=O)NNC(=O)N1Cc2ccccc2Oc2ccc(Cl)cc21 | inactive
33 | NCC(O)c1ccc(O)c(O)c1 (stereo unspecified) | inactive
34 | c1ccc(C2CN3CCSC3=N2)cc1 (stereo unspecified) | inactive
35 | Cc1cc2c(cc1Cl)N(C(=O)Nc1ccnc3ccccc13)CC2 | inactive
36 | NCCNS(=O)(=O)c1cccc2c(Cl)cccc12 | inactive
37 | NC(N)=N[C@@H](CCC(=O)O)C(=O)O | inactive
38 | O=C(OCCN1CCOCC1)C1(c2ccccc2)CCCCC1 | inactive
39 | CN(C)CCCc1cc(C(=O)Nc2ccc(-c3ccncc3)cc2)ccc1O | inactive
40 | CC(=O)[C@H]1CCC2C3CC=C4C[C@@H](OS(=O)(=O)O)CC[C@]4(C)C3CC[C@@]21C (stereo partly specified) | inactive
41 | N[C@H](C(=O)O)[C@H]1C[C@@H]1C(=O)O | inactive
42 | Nc1ncnc2c1ncn2C1CCCO1 (stereo unspecified) | inactive
43 | CNCCNS(=O)(=O)c1cccc2cnccc12 | inactive
44 | CSC(N)=NCCC[C@H](N)C(=O)O | inactive
45 | CC(C)NC[C@H](O)COc1ccc(CC(N)=O)cc1 | inactive
46 | CSc1nc(N)c2ncn([C@@H]3O[C@H](COP(=O)(O)OP(=O)(O)O)C(O)[C@H]3O)c2n1 (stereo partly specified) | inactive
